Measured values published in the supplement of paper PMC10849652.
Targets with a hit are over-represented here; the source holds about 8,800 in all. About 0.5% of all pairs of compound and target were hits.

Columns and labels:
Test in all cases: log2 fold change, soluble protein after heating vs DMSO (PISA); higher = thermal stabilisation; K562 lysate, 10 uM; active = over 0.2 and 3.5 SD of the protein, either way, in both replicates (recomputed)
erlotinib = compound: C#Cc1cccc(Nc2ncnc3cc(OCCOC)c(OCCOC)cc23)c1 [erlotinib]
How it was run: (§1)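 Thermal stability, expressed as log-two fold change relative to solvent controls, is given from duplicates. Crude K562 extract in PBS pH 7.4 with 1 mM MgCl2, at 1 mg/mL protein, was treated with 10 μM compound for 30 min and heated in aliquots for 3 min across 48°C-58°C. After pooling, adjustment to 0.5% NP-40 at 4°C and centrifugation at 21,000xg for 90 min, supernatant protein was measured by TMTpro 16plex LC-MS/MS with channel sums equalised.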

[1] = compound: C/C(=N\NC(=O)C1=CC(=CC=C1)S(=O)(=O)N2CCOCC2)/C3=C(C=CC(=C3)Cl)O
How it was run: as §1

[2] = compound: C1=CC(=CC=C1C2=NC3=C(N2)C=C(C=C3)C(=O)N)OC4=CC=C(C=C4)Cl
How it was run: as §1

[3] = compound: C1=CC2=C(C=CC(=C2)/C=C\3/C(=O)NC(=NCC4=CC=CS4)S3)N=C1
How it was run: as §1

[4] = compound: C1=CC2=NC=CN=C2C=C1/C=C/3\C(=O)NC(=O)S3
How it was run: as §1

[5] = compound: C1=CC=C(C=C1)C2=NC(=C(N2)C3=CC=NC=C3)C4=CC(=C(C=C4)Cl)O
How it was run: as §1

[6] = compound: C1=CC=C2C(=C1)C3=NNC4=CC=CC(=C43)C2=O
How it was run: as §1

[7] = compound: C1CCN(C1)C(=O)NC2=CC=CC(=C2)NC3=NC=C(C(=N3)NCCC4=CN=CN4)Br
How it was run: as §1

[8] = compound: C1CN(CCC1(CC2=CC=C(C=C2)Cl)N)C3=NC=NC4=C3C=CN4
How it was run: as §1

IRAK-1-4 Inhibitor I = compound: C1COCCN1CCN2C3=CC=CC=C3N=C2NC(=O)C4=CC(=CC=C4)[N+](=O)[O-] [IRAK-1-4 Inhibitor I]
How it was run: as §1

ibrutinib = compound: C=CC(=O)N1CCC[C@@H](n2nc(-c3ccc(Oc4ccccc4)cc3)c3c(N)ncnc32)C1 [ibrutinib]
How it was run: as §1

[9] = compound: CC(=O)c1cnc2ccc(-c3cc(Cl)c(O)c(Cl)c3)nc2c1N[C@H]1CC[C@H](CN(C)C)CC1
How it was run: as §1

ralimetinib = compound: CC(C)(C)Cn1c(N)nc2ccc(-c3[nH]c(C(C)(C)C)nc3-c3ccc(F)cc3)nc21 [ralimetinib]
How it was run: as §1

[10] = compound: CC(C)(O)CC(=O)NCCn1ccc2ncnc(Nc3ccc(Oc4cccc(C(F)(F)F)c4)c(Cl)c3)c21
How it was run: as §1

[11] = compound: CC(C)C1=C2N=C(C=C(N2N=C1)NCC3=CC=CC=C3)NCCCCCCN
How it was run: as §1

[12] = compound: CC1=C(C(CC(=O)N1)C2=CC=C(C=C2)C(F)(F)F)C(=O)NC3=C(C=C4C(=C3)C=NN4)F
How it was run: as §1

[13] = compound: CC1=C(C2=C(C=C1)C(=O)C3=CC=CC=C3N2CCCN)C
How it was run: as §1

[14] = compound: CC1=C(C=C(C=C1)NC(=O)C2=CC(=CC=C2)C(C)(C)C#N)NC3=CC4=C(C=C3)N=CN(C4=O)C
How it was run: as §1

[15] = compound: CC1=C(C=C(C=C1)NC(=O)C2=CC(=CC=C2)N(C)C)NC(=O)C3=CC=C(C=C3)O
How it was run: as §1

[16] = compound: CC1=CC=C(C=C1)SC2=C3C=C(SC3=CN=C2)C(=O)N
How it was run: as §1

Measured: log2 fold change

BLOC1S6 (UniProt Q9UL45)
Chain of UniProt Q9UL45 (Q9UL45 whole entry, looked up): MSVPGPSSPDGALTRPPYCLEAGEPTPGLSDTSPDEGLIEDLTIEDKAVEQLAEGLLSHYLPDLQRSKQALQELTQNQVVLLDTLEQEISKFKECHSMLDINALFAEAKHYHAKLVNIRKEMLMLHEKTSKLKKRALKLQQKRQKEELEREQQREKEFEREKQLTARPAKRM
inactive: erlotinib -0.008 | [1] 0.007 | [2] 0.029 | [3] 0.027 | [4] 0.001 | [5] 0.002 | [6] -0.004 | [7] 0.093 | [8] -0.01 | IRAK-1-4 Inhibitor I -0.031 | ibrutinib 0.156 | [9] -0.07 | ralimetinib 0.015 | [10] 0.061 | [11] -0.029 | [12] 0.014 | [13] -0.033 | [14] -0.001 | [15] -0.017 | [16] 0.012

CELF1 isoform 4 (UniProt Q92879)
active: [14] -0.331
inactive: erlotinib -0.101 | [1] -0.039 | [2] 0.013 | [3] 0.055 | [4] 0 | [5] -0.031 | [6] -0.03 | [7] -0.002 | [8] -0.043 | IRAK-1-4 Inhibitor I -0.045 | ibrutinib 0.027 | [9] -0.027 | ralimetinib 0.034 | [10] -0.004 | [11] 0.033 | [12] 0.072 | [13] 0.016 | [15] 0 | [16] 0.025

CDC123 (UniProt O75794)
Chain of UniProt O75794 (O75794 whole entry, looked up): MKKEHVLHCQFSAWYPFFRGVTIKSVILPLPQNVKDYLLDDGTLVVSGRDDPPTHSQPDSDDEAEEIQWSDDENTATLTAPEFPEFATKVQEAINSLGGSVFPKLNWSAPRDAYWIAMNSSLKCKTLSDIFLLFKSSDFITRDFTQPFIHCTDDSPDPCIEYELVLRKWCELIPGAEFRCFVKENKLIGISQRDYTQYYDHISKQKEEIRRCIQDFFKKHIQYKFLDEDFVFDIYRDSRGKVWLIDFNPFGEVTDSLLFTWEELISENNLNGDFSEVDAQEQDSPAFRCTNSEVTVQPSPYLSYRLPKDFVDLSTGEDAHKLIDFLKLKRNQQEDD
inactive: erlotinib 0.013 | [1] -0.02 | [2] -0.011 | [3] -0.006 | [4] -0.06 | [5] -0.006 | [6] 0.013 | [7] 0 | [8] -0.004 | IRAK-1-4 Inhibitor I -0.025 | ibrutinib 0.025 | [9] 0.022 | ralimetinib 0.06 | [10] 0.008 | [11] 0.027 | [12] 0.045 | [13] 0.016 | [14] -0.071 | [15] 0.031 | [16] 0.003

ATXN2 (UniProt Q99700)
inactive: erlotinib 0.007 | [1] -0.015 | [2] 0.063 | [3] -0.006 | [4] -0.041 | [5] -0.005 | [6] -0.022 | [7] 0.026 | [8] 0.014 | IRAK-1-4 Inhibitor I 0.016 | ibrutinib -0.007 | [9] -0.011 | ralimetinib -0.002 | [10] 0 | [11] 0.016 | [12] 0.013 | [13] -0.022 | [14] -0.02 | [15] 0.041 | [16] -0.021

ATRIP (UniProt Q8WXE1)
inactive: erlotinib -0.009 | [1] 0.032 | [2] -0.023 | [3] 0.227 | [4] 0.046 | [5] 0.064 | [6] 0.266 | [7] -0.059 | [8] -0.057 | IRAK-1-4 Inhibitor I 0.015 | ibrutinib 0.019 | [9] 0.129 | ralimetinib -0.007 | [10] -0.014 | [11] -0.048 | [12] 0.063 | [13] 0.005 | [14] -0.008 | [15] -0.008 | [16] -0.019

CASC4 (UniProt Q6P4E1)
inactive: erlotinib -0.005 | [1] 0.004 | [2] -0.035 | [3] 0.003 | [4] -0.049 | [5] -0.02 | [6] -0.119 | [7] -0.013 | [8] 0.047 | IRAK-1-4 Inhibitor I -0.008 | ibrutinib 0.001 | [9] -0.032 | ralimetinib -0.029 | [10] -0.008 | [11] -0.012 | [12] -0.055 | [13] 0.057 | [14] -0.016 | [15] 0.029 | [16] -0.036

ATP2B4 (UniProt P23634)
Chain of UniProt P23634 (P23634 whole entry, looked up): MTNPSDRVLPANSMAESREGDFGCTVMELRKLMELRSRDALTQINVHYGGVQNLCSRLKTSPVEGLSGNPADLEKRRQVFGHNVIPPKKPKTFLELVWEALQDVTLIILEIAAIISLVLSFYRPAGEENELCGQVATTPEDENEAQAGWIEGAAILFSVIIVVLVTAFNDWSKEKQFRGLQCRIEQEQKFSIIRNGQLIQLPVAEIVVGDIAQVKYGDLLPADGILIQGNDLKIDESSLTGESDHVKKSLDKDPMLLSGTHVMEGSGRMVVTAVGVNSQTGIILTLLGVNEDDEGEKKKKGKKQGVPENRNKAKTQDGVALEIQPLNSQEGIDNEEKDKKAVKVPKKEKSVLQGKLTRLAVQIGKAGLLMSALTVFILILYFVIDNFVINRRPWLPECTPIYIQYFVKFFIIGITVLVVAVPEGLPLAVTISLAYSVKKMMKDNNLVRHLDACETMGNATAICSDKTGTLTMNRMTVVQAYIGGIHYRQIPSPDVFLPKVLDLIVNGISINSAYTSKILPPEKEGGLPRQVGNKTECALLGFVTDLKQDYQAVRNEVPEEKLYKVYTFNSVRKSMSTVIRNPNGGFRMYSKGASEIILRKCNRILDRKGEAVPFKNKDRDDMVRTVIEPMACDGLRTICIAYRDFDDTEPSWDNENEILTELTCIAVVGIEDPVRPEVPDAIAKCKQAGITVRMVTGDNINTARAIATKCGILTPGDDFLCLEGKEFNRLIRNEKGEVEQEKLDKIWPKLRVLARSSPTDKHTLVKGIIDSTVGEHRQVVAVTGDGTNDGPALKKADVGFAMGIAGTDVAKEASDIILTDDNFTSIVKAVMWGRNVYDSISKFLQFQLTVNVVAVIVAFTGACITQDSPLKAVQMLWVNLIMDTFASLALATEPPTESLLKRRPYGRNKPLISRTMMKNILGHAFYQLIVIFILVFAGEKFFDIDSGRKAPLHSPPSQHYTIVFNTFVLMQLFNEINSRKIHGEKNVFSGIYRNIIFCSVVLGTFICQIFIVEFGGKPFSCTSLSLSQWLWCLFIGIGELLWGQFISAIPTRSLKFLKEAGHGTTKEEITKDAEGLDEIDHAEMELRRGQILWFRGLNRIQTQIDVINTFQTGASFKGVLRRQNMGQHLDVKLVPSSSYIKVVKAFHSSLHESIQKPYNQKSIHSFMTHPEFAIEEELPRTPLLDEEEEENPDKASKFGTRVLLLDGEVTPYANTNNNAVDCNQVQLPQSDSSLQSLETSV
inactive: erlotinib 0.021 | [1] 0.023 | [2] 0.012 | [3] 0.024 | [4] 0.019 | [5] -0.015 | [6] -0.018 | [7] 0.017 | [8] 0.045 | IRAK-1-4 Inhibitor I -0.028 | ibrutinib 0.06 | [9] -0.026 | ralimetinib -0.056 | [10] -0.029 | [11] -0.018 | [12] 0.033 | [13] -0.034 | [14] 0.089 | [15] 0.051 | [16] -0.003

ATM (UniProt Q13315)
Chain of UniProt Q13315 (Q13315 whole entry, looked up): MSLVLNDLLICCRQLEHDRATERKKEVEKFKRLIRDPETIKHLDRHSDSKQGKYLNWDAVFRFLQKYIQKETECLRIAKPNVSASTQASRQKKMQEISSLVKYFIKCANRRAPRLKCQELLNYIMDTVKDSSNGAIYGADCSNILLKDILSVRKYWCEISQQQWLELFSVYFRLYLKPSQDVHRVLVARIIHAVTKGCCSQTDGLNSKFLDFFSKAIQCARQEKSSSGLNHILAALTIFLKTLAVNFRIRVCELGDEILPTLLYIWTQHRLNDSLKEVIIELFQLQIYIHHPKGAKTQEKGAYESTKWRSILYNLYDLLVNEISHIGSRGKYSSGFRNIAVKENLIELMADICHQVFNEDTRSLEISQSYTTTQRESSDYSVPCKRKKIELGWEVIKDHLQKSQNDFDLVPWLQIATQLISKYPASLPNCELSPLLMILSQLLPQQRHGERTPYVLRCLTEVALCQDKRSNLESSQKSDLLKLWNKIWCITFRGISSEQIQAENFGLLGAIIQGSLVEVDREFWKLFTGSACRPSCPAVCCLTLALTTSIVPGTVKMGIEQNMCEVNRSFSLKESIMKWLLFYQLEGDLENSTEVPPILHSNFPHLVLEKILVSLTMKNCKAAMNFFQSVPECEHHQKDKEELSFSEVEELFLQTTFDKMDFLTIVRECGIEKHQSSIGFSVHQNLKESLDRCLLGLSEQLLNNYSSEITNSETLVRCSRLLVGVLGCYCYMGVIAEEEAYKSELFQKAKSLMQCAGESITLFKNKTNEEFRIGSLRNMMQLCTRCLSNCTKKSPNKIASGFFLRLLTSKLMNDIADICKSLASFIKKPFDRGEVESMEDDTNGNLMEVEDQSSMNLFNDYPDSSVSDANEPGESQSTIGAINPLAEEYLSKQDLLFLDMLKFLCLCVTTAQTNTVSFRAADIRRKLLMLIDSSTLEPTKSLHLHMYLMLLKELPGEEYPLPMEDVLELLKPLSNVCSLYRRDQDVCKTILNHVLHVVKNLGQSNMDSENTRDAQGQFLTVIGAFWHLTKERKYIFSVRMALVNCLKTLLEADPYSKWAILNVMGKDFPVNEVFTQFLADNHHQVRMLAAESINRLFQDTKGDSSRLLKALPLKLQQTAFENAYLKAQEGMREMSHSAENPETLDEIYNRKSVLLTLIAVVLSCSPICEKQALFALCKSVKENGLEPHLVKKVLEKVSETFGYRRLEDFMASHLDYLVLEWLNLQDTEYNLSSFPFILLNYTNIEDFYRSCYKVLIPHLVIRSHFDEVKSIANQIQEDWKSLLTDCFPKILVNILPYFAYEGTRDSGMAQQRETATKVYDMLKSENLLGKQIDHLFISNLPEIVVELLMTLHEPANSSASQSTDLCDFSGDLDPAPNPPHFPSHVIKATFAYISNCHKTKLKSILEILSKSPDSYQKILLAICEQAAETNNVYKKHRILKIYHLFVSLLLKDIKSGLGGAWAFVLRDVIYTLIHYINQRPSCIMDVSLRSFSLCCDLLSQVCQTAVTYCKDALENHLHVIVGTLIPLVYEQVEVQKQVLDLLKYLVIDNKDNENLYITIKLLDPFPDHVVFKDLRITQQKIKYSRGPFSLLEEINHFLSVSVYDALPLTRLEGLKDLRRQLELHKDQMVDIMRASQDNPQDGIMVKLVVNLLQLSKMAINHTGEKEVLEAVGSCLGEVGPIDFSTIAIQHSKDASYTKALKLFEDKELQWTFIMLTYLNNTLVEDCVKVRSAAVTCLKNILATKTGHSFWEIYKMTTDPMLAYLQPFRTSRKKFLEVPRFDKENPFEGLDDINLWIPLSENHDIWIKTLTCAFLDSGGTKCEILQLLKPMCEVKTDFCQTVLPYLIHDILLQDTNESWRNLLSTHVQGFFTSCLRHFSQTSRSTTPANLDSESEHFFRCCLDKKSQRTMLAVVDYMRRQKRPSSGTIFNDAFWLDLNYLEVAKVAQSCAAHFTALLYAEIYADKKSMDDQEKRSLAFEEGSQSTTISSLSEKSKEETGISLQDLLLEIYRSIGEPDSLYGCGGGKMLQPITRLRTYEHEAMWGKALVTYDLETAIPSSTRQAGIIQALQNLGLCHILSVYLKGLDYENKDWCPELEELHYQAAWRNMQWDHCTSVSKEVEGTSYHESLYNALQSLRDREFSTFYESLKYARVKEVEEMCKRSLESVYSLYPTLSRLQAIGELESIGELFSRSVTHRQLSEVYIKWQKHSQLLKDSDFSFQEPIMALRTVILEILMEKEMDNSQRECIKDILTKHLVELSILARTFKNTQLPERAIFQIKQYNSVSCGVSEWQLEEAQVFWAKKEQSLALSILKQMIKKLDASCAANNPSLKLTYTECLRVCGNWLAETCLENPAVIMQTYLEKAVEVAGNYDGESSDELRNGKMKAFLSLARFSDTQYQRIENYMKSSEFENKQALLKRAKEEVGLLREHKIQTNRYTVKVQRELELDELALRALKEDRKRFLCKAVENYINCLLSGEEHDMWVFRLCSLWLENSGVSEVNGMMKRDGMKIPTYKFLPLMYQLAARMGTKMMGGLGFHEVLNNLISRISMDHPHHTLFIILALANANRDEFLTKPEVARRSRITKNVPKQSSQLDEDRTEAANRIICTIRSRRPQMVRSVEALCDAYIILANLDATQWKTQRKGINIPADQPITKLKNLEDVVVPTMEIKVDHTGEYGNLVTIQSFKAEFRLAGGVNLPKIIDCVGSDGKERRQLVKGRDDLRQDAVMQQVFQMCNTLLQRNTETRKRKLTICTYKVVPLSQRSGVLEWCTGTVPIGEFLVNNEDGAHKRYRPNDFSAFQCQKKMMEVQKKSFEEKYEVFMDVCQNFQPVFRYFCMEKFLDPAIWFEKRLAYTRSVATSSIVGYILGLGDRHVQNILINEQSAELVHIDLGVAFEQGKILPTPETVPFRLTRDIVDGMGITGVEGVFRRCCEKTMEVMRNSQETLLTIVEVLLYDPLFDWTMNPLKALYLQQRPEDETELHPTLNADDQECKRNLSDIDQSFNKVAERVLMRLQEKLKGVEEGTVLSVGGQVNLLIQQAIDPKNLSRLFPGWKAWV
active: [9] 0.253
inactive: erlotinib 0.02 | [1] -0.031 | [2] -0.02 | [3] -0.064 | [4] -0.052 | [5] -0.001 | [6] 0.043 | [7] -0.016 | [8] -0.042 | IRAK-1-4 Inhibitor I 0.007 | ibrutinib 0.027 | ralimetinib 0.013 | [10] -0.021 | [11] 0.04 | [12] 0.002 | [13] -0.027 | [14] -0.014 | [15] -0.015 | [16] -0.013

CCNB2 (UniProt O95067)
inactive: erlotinib 0.037 | [1] 0.038 | [2] 0.075 | [3] -0.061 | [4] -0.008 | [5] 0.008 | [6] -0.125 | [7] -0.02 | [8] 0.027 | IRAK-1-4 Inhibitor I 0.033 | ibrutinib -0.062 | ralimetinib 0.028 | [10] -0.028 | [11] 0.023 | [12] -0.011 | [13] 0.017 | [14] 0.022 | [15] 0.037 | [16] -0.079
active: [9] 0.358

AURKAIP1 (UniProt Q9NWT8)
inactive: erlotinib -0.062 | [1] -0.093 | [2] 0.046 | [3] -0.031 | [4] -0.019 | [6] 0.025 | [7] -0.032 | [8] 0.064 | IRAK-1-4 Inhibitor I 0.095 | ibrutinib -0.055 | [9] -0.095 | ralimetinib -0.363 | [10] -0.222 | [11] 0.021 | [12] 0.029 | [13] -0.012 | [14] 0.135 | [16] -0.013
active: [5] 0.432 | [15] -0.417

CCDC186 (UniProt Q7Z3E2)
inactive: erlotinib -0.018 | [1] 0.026 | [2] 0.01 | [3] 0.007 | [4] -0.03 | [5] -0.009 | [6] -0.027 | [7] -0.039 | [8] 0.007 | IRAK-1-4 Inhibitor I 0.016 | ibrutinib 0.024 | [9] -0.025 | ralimetinib -0.001 | [10] -0.056 | [11] -0.086 | [12] 0.006 | [13] 0.021 | [14] -0.016 | [15] 0 | [16] -0.023

BUB1B isoform 3 (UniProt O60566)
inactive: erlotinib 0.019 | [1] 0.013 | [2] -0.002 | [3] -0.026 | [4] 0.01 | [5] 0.021 | [6] -0.039 | [7] -0.031 | [8] -0.008 | IRAK-1-4 Inhibitor I -0.016 | ibrutinib 0.035 | [9] -0.007 | ralimetinib 0.001 | [10] 0.021 | [11] 0.003 | [12] -0.001 | [13] 0.004 | [14] -0.028 | [15] 0.003 | [16] 0.001

ATE1 isoform 2 (UniProt O95260)
inactive: erlotinib -0.022 | [1] -0.01 | [2] 0.002 | [3] -0.063 | [4] 0.027 | [5] 0.007 | [6] 0.021 | [7] 0.054 | [8] 0.013 | IRAK-1-4 Inhibitor I -0.038 | ibrutinib 0.056 | [9] 0.001 | ralimetinib -0.006 | [10] 0.063 | [11] -0.016 | [12] 0.048 | [13] -0.001 | [14] -0.04 | [15] -0.004 | [16] 0.011

CAMKK1 isoform 2 (UniProt Q8N5S9)
inactive: erlotinib -0.037 | [1] 0.042 | [2] -0.003 | [3] -0.085 | [4] 0.043 | [5] -0.01 | [6] 0.042 | [7] -0.076 | [8] -0.069 | IRAK-1-4 Inhibitor I 0.001 | ibrutinib 0.027 | [9] 0.189 | ralimetinib 0.063 | [10] -0.153 | [11] -0.059 | [12] -0.008 | [13] -0.055 | [14] 0.014 | [15] 0.004 | [16] 0.138

CENPQ (UniProt Q7L2Z9)
Chain of UniProt Q7L2Z9 (Q7L2Z9 whole entry, looked up): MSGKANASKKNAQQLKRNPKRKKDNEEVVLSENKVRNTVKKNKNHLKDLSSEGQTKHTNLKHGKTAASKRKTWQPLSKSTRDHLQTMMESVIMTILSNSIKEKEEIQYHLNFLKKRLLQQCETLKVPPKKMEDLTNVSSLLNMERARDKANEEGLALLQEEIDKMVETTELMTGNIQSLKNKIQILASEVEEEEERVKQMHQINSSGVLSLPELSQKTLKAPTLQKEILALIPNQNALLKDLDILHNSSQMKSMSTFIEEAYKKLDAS
inactive: erlotinib -0.064 | [1] -0.011 | [2] 0.057 | [3] 0.098 | [4] 0.078 | [5] 0.016 | [6] 0.033 | [7] -0.069 | [8] 0.111 | IRAK-1-4 Inhibitor I -0.012 | ibrutinib 0.009 | [9] 0.162 | ralimetinib 0.029 | [10] -0.002 | [11] 0.005 | [12] 0.097 | [13] -0.153 | [14] -0.057 | [15] -0.075 | [16] 0.013

BORCS5 (UniProt Q969J3)
inactive: erlotinib -0.014 | [1] -0.027 | [2] 0.016 | [3] 0.015 | [4] -0.036 | [5] -0.017 | [6] -0.012 | [7] 0.029 | [8] 0.128 | IRAK-1-4 Inhibitor I 0.004 | ibrutinib 0.088 | [9] -0.02 | ralimetinib -0.033 | [10] 0.012 | [11] 0.033 | [12] 0.153 | [13] -0.012 | [14] 0.021 | [15] 0.034 | [16] -0.001
